# Most compounds without a hit are left out; they make up all but 1.4% or so of the library.
# Mtb MbtI inh – MbtI salicylate synthase inhibitors, primary screen, biochemical, fluorescence intensity; P9WFX0; purified MbtI enzyme, fluorescence intensity read-out; inhibition, % (concentration not given with the values); 100,000 tested, 0.89% active; in the data active = inhibition mostly above about 56%, no sharp cut-off; inactive = mostly below about 77%
# MenB inh – M. tuberculosis MenB inhibitors, primary screen, biochemical, absorbance | 1,4-dihydroxy-2-naphthoyl-CoA synthase (Mycobacterium tuberculosis (strain ATCC 25618 / … | MenB enzyme assay, absorbance read-out | inhibition, % (concentration not given with the values) | 100,000 tested, 0.43% active; in the data active = inhibition above about 21%, passing the limit was not always enough
# Target sequence (P9WNP5 whole entry, looked up): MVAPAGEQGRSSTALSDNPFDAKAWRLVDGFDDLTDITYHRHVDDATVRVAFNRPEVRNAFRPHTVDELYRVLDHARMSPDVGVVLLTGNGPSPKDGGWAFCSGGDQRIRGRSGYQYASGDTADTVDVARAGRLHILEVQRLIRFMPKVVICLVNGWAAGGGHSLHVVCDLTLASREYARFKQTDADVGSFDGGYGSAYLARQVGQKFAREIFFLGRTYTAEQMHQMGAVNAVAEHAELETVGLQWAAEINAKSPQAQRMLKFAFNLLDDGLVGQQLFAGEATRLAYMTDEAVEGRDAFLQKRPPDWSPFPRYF
# Polio RdRp inh – poliovirus RdRp elongation inhibitors, primary screen, biochemical, fluorescence polarization, total intensity | poliovirus polymerase elongation; hits give low values | 150,000 tested, 0.66% active | % elongation, % (compound at 16.7 µg/mL) | Genome polyprotein (Poliovirus type 1 (strain Mahoney)), P03300; in the data active = % elongation below about 90%
# Numbers without * were called inactive; nt = not tested or not shown.
SMILES,Mtb MbtI inh,MenB inh,Polio RdRp inh
COc1cccc(OC)c1C(=O)N(C(=O)c1c(OC)cccc1OC)c1oc(-c2ccco2)c(-c2ccco2)c1C#N,17,12,103
CCc1ccc(NC(=O)/C=C/c2ccco2)cc1,15,6,98
O=C(O)c1ccc2nc(-c3cc4cc(F)ccc4oc3=O)[nH]c2c1,nt,nt,111
COc1cccc(Oc2ccc(C(F)(F)F)cc2Nc2nc3ccccc3o2)c1,-36,-109,81*
CC(C)(C)c1cc2nc(C(F)(F)F)cc(Sc3ccccc3)n2n1,2,4,100
O=C(/C=C/c1ccccc1)N1CCCCC1c1cccnc1 (configuration not stated),nt,-5,107
O=C(CSc1ccc2nc(-c3ccccc3)cn2n1)Nc1ccccc1,nt,nt,87*
Cc1cc2c(cc1C)C(=O)C(N1CCOCC1)=C(c1ccccc1)C2=O,54*,8,102
COc1ccc(CC(=O)N2CCCCCC2)cc1OC,nt,-21,110
N#CC1(NC(=O)COC(=O)C2CC3CCCC(C2)C3=O)CCCC1 (configuration not stated),-6,-17,100
CCN(C(=O)Cc1noc2ccccc12)c1ccccc1,-8,15,101
O=C1NC(=O)N(c2ccccc2)C(=O)/C1=C\c1ccc(C(=O)O)cc1,14,-29,101
O=c1c2ccccc2nc2ccccn12,108,-2,101
COc1ccc(-c2noc(=O)n2CCCC#N)cc1OC,0,31*,103
Cn1c(CNC(=O)c2ccccc2)n[nH]c1=S,36,4,104
Cc1ccccc1NC(C)C(=O)N/N=C/c1cccs1 (configuration not stated),-1,-13,102
CC(=O)Oc1ccccc1C(=O)N1CCCc2ccccc21,-18,-22,102
COc1ccccc1CNC(=O)CSc1ncc2c(n1)-c1cc(Cl)ccc1N(Cc1ccccc1)S2(=O)=O,nt,nt,-5.0*
O=c1[nH]c(CSc2nnc(CCCOc3ccc(Cl)cc3Cl)o2)nc2ccccc12,-26,4,102
CCOC(=O)c1c(NC(=O)COc2ccc(CC)cc2)sc2c1CCCC2,nt,nt,107
C=CCOC(=O)c1sc(N2CCCC2=O)c(C(=O)OCC)c1C,8,3,102
CC1(C)CC(=O)C=C(NCCc2ccccc2)C1,24,33*,101
CN(C)S(=O)(=O)c1ccc(S(=O)(=O)N2CCN(C=O)CC2)cc1,2,31*,105
CCCCn1c(=O)n(CC(=O)c2[nH]c(C)c(C(=O)OCC)c2C)c(=O)c2c1ncn2Cc1ccco1,22,-30,114
CCc1nc2ccc(C(=O)NCc3cn[nH]c3C)cc2nc1CC,-1,-33,101
SMILES,Mtb MbtI inh,MenB inh,Polio RdRp inh
O=C(NCSCc1cccc(C(F)(F)F)c1)Nc1ccc(F)c(Cl)c1,-4,-11,99
OCC#CCSc1nc2ccccc2o1,3,39*,101
Cc1nc(CC(=O)N2CCN(C/C=C/c3ccccc3)CC2)cs1,-4,-12,106
CN=C1S/C(=C\c2ccc(Cl)cc2)C(=O)N1C,6,6,88*
CC(C)OCc1nc2ccccc2n1C,-1,2,100
COc1cccc(NCc2nnc(SCC(=O)N3CCc4ccccc43)n2C2CCCCC2)c1,-6,-9,102
CCOC(=O)/C(C#N)=C/c1cn(CCC#N)nc1-c1ccccc1,-3,-24,100
CN(C)S(=O)(=O)c1ccc2c(c1)oc(=O)n2C,5,27*,105
C[N+](C)(C)CCC(O)c1ccccc1 (configuration not stated),-11,0,102
Oc1ccccc1C(=S)N1CCN(C(=S)c2ccccc2O)CC1,94*,-46,101
CCn1c(-c2ccc(OC)cc2)csc1=Nc1ccc(C(=O)O)cc1,-12,-30,104
O=C1c2ccccc2-c2n[nH]c3cccc1c23,2,-13,99
COc1ccc(C(=O)Nc2nccs2)cc1OC,-4,-13,99
O=C(OCC(=O)N(c1ccccc1)C1CCCCC1)C1COc2ccccc2O1 (configuration not stated),3,-2,103
CCN(CC)CCNCc1ccc(-c2ccccc2)o1,11,33*,102
N#C/C(=C\c1ccccc1)C(=O)N1CCN(Cc2ccccc2)CC1,12,-15,104
Cc1cc(C)nc(SCc2csc(N)n2)n1,1,-24,98
CC1=NN(c2cccc(C(=O)O)c2)C(=O)/C1=C/c1ccc(-c2cccc(Cl)c2C)o1,38,-17,90*
COc1ccc(NCc2cc3ccc(OC)cc3n(CC(=O)Nc3cccc(OC)c3)c2=O)cc1,nt,nt,100
CC1CCCC(C)N1C(=O)COc1ccc(-c2nnco2)cc1 (configuration not stated),7,-6,105
COc1ccc(/C=N/n2cnnc2)cc1,11,-2,103
Nc1ncc(N=Nc2cc(C(=O)O)ccc2Cl)s1,50,-362,94
Brc1ccc(-c2ccc(C3CCCCC3)cn2)cc1,nt,-25,112
COc1ccc2[nH]c(=O)c(CN(CCO)S(=O)(=O)c3ccc(Cl)c(C(F)(F)F)c3)cc2c1,23,33*,100
Cc1cc(OC(=O)/C=C/c2ccc(F)cc2)cc(=O)o1,62,-38,84*
SMILES,Mtb MbtI inh,MenB inh,Polio RdRp inh
NC(=O)CSc1nc2ccc(Cl)cc2[nH]1,5,-3,105
NCCc1c[nH]c2ccccc12,-15,-4,99
COCC(C)NS(=O)(=O)c1c(C)cc(C)cc1C (configuration not stated),nt,-1,107
CCOC(=O)c1c(CN2CCOCC2)n(C)c2ccc(O)cc12,nt,-1,68*
Cc1cccc(N(C)S(=O)(=O)c2c(C)nc3sccn3c2=O)c1,-5,26,100
N#Cc1c(N)c(C#N)c(-c2ccccc2)c2c1CCCC2,nt,-7,108
Nc1ccccc1C(=O)N1CCCCCC1,17,-1,97
COC(=O)Cn1c(C(=O)OC)cc2c1ccn2C,24,33*,103
O=c1c2ccccc2n2c(=S)[nH]nc2n1-c1ccccc1,94*,-26,89*
COC(=O)c1ccc(-n2nc(C)cc2C)cc1,-2,7,98
CCN1CCCC1CNc1ncnc2c1cnn2-c1ccc(C)cc1 (configuration not stated),118,-22,101
C=CCn1c(Cc2ccc(O)c(Cl)c2)n[nH]c1=S,93*,-18,101
CC(C)(C)OC(=O)N1CCC(c2nc3c(nnn3Cc3ccccc3Cl)c(=O)[nH]2)CC1,-10,-17,104
Cc1ccc(-c2cnc3ccccc3n2)cc1N,-8,nt,103
Cc1cc(=S)nc(-c2ccccn2)[nH]1,81*,-40,155
Cc1occc1-c1nnc(SCC(=O)Nc2ccc3c(c2)OCO3)n1CC(C)C,-3,-33,103
CCOC(=O)c1c(-c2ccccc2)csc1NC(=O)c1cc(-c2ccc(Br)cc2)on1,nt,nt,78*
COc1ccc(-c2noc(=O)n2Cc2cccc(C)c2)cc1,-4,11,103
O=C(O)CCNC(=O)Nc1cccc2ccccc12,109,-6,99
CCOC(=O)c1c(NC(=O)COc2cccc(C(F)(F)F)c2)sc2c1CCCCC2,nt,nt,90*
Cc1nc2sccn2c(=O)c1S(=O)(=O)N(C)C1CCCCC1,0,5,103
CCN(CC)C(=O)COc1cccc2ccccc12,10,-18,99
C1CNCC(CN2CCCC2)C1 (configuration not stated),-2,46*,103
COc1cc(/C=N\n2cn[nH]c2=S)cc(OC)c1OC,25,-12,100

# From PubChem
